# Source: PubChem BioAssay (NCATS)
# Inconclusive results are not listed. Active and inactive are the calls of the source. Calls come from the whole dose curve; tested in HEK293 reporter line.
# Experiment: qHTS for Inhibitors of the Functional Ribonucleoprotein Complex (vRNP) of Lassa (LASV) Arenavirus: LASV Primary Screen - GLuc reporter signal (AID 1347082); note: nearly all actives have a fitted effect of over 60% in size
# Conditions: LASV minigenome vRNP, Gaussia luciferase reporter; series mostly up to 57.5 µM; activity change, negative = inhibition: at the top concentration
# % is set by controls: 0 for no effect and ±100 for the full control effect.
SMILES,Potency,"activity change, negative = inhibition"
Cn1c(=O)c2c(ncn2C)n(C)c1=O,inactive,
CN(C)CCn1nnnc1SCC1=C(C(=O)O)N2C(=O)[C@@H](NC(=O)Cc3csc(N)n3)[C@H]2SC1,,-7.81% (inactive)
CN(CCCN1c2ccccc2CCc2ccccc21)CC(=O)c1ccc(Cl)cc1,,1.02% (inactive)
O=C(NCC1CN(c2ccc(N3CCOCC3=O)cc2)C(=O)O1)c1ccc(Cl)s1 (configuration not stated),inactive,
CC(C)(C)C(=O)OCOC(=O)[C@@H]1N2C(=O)[C@@H](NC(=O)[C@H](N)c3ccccc3)[C@H]2SC1(C)C,,-10.9% (inactive)
Oc1ccc(CCNCCCCCCNCCc2ccccc2)cc1O,,19.3% (inactive)
CCCOc1ccccc1-c1nc2n[nH]nc2c(=O)[nH]1,inactive,
CCOC(=O)C(=O)CCc1ccccc1,,-1.39% (inactive)
Nc1ccc2c(c1)CN1C(=O)c3ccccc3C1=N2,,5.98% [at 24.7 µM] (inactive)
C[C@@H]1CCC[C@H](C)N1CCCC(O)(c1ccccc1)c1ccccn1 (some centres not stated),,5.63% (inactive)
COc1ccc2c(c1)c(CC(=O)O)c(C)n2C(=O)c1ccc(Cl)cc1,inactive,
O=C(O)c1cccnc1Nc1cccc(C(F)(F)F)c1,inactive,
CCC(=O)O[C@]1(C(=O)COC)[C@@H](C)C[C@H]2[C@@H]3CCC4=CC(=O)C=C[C@]4(C)C3(F)[C@@H](O)C[C@@]21C (some centres not stated),,-7.57% (inactive)
C1CCN2C[C@@H]3C[C@@H](CN4CCCC[C@@H]34)[C@H]2C1,,5.74% (inactive)
O=C(CCCCC(=O)Nc1c(I)cc(I)c(C(=O)O)c1I)Nc1c(I)cc(I)c(C(=O)O)c1I,,-13.6% (inactive)
Cc1nc(C2CCCCC2)c(-c2ccc(S(N)(=O)=O)c(F)c2)o1,,-3.99% (inactive)
O=C(CCCN1CCC(O)(c2ccc(Br)cc2)CC1)c1ccc(F)cc1,,-4.64% (inactive)
